Measured values taken from PubChem BioAssay AID618 (Sanford-Burnham Center for Chemical Genomics, 2007).
Among all 87,000 compounds or so, about 540 (0.62%) were called active. The sample holds actives, similar compounds and a random draw of the others, so the mix is not that of the screen. No rule for the calls is given here. Results with a measured potency or affinity are listed apart.

Test: inhibitors of MT1-MMP promoter transcription, cell-based, luciferase reporter, luminescence (AID 618);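 also: actives suppress MT1-MMP promoter-driven transcription so potencies describe inhibitors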
Conditions: MT1-MMP promoter luciferase reporter cells

outcome, inactive:
CCOC(=O)c1c(NC(=O)Cc2cccs2)sc2c1CCCC2
CCC1(C)Cc2c(sc3nn[nH]c(=O)c23)CO1 (stereo unspecified)
CCN(CCNC(=O)CC1Oc2ccccc2NC1=O)c1ccccc1 (stereo unspecified)
Cc1ccc(-n2nc(C)c3c(C)cc(=O)[nH]c32)cc1
O=C(NC1CC1)c1cc2c(s1)-c1ccccc1OC2
CCC1=C2CC[C@H]3C(=O)N(CC(=O)OC)C(=O)[C@H]3[C@H]2[C@@]2(Cc3ccccc3)C(=NCCc3c[nH]c4ccccc34)OC(=O)N2C1=O
Cc1ccc(NC(=O)c2ccc(S(=O)(=O)N3CCCC3)cc2)cc1
COc1cc(C2CC(=O)c3c([nH]c(C(=O)OCCOC(C)C)c3C)C2)cc(OC)c1OC (stereo unspecified)
Nc1nc2ccc(-c3nc4ccccc4o3)cc2s1
CCC(C(=O)c1ccc(O)cc1)c1ccccc1 (stereo unspecified)
CCOC(=O)N1CCC(N2C(=O)c3ccc(C(=O)O)cc3C2=O)CC1
Cc1ccc(-c2nn(CC(=O)NCc3cc(-c4nn(C)c(=O)c5ccccc45)ccc3C)c(=O)c3ccccc23)cc1
COc1ccc(Nc2nc(C)c3ccccc3n2)cc1
COc1ccccc1/C=N/n1c(C)nnc1-n1nc(C)cc1C
Cc1nnc2sc(-c3ccc(NC(=O)c4cccnc4)cc3)nn12
c1ccc(-c2nc3ccccc3o2)nc1
O=S(=O)(c1ccc(N2CCC(c3ccc(Cl)cc3)=N2)cc1)N(CCO)CCO
CN1Cc2cc(C(=O)c3ccccc3O)cnc2NC1=O
Cc1ccnn1CCSCC(=O)O
O=C(CCCOc1ccc(Cl)cc1)N1CCCCCC1
COc1ccc(-n2ncc3c(NCc4ccco4)ncnc32)cc1
CC(C)CCOC(=O)C1C(c2ccccc2)C(C(=O)O)C1c1ccccc1 (stereo unspecified)
Cc1ccc(-c2cc(NC(=O)CCl)n(-c3ccccc3)n2)cc1
Fc1cccc(-c2cc3nc4c(c(N5CCN(c6cnccn6)CC5)n3n2)CCCC4)c1
COc1ccc(-c2n[nH]c(C)c2-c2cc(OC)ccc2O)cc1
O=C1CC(c2ccc(S(=O)(=O)N3CCCCC3)cc2)CN1 (stereo unspecified)
CCOC(=O)c1sc(Nc2ccccc2)nc1C
CCSc1nnc(-c2ccc(Cl)cc2Cl)o1
COc1ccc(CCN(C(=O)c2ccccc2)C2=CC3CCC(C2)N3C)cc1OC (stereo unspecified)
O=C(NCc1ccc(F)cc1)C1CCC(=O)N1CCc1ccccc1 (stereo unspecified)
COc1ccc(C2C(C#N)=C(N)Oc3n[nH]c(-c4ccccn4)c32)c(OC)c1OC (stereo unspecified)
CCN(CC)S(=O)(=O)c1ccc(NC(=O)CN(c2ccc(OC)cc2OC)S(C)(=O)=O)cc1
COc1ccc(-c2ccc(-c3noc(-c4ccc(OC)c(OC)c4)n3)c(OC)n2)cc1
Cc1occc1-c1nc(-c2ccccn2)no1
Cc1cc(C)c(S(=O)(=O)N2CCC(C(=O)NCc3ccco3)CC2)c(C)c1
CCOC(=O)C1CCN(C(=O)CN(c2cccc(C(F)(F)F)c2)S(C)(=O)=O)CC1
COc1ccc(N/C=C\C(=O)c2ccc3c(c2)OCO3)cc1
COc1ccccc1NC(=O)c1ccc(COc2ccccc2OC)o1
Cc1nnc2n(C3CCCCC3)c(=O)c3c4c(sc3n12)CCC4
C=CCNc1sc(C(=O)c2ccc(Br)s2)c(N)c1C#N
CCSc1nnc(NC(=O)CSc2nccn2-c2cccc(C)c2C)s1
Cc1cc(C)cc(-c2nc(-c3ccncc3)no2)c1
c1ccc2c(-c3nc(-c4ccncc4)no3)cccc2c1
Cc1cc(N2CCCC2=O)cc(C)c1S(=O)(=O)NCCOc1ccc(C(C)(C)C)cc1
COc1ccc(NS(=O)(=O)c2cc(C)ccc2C)cc1
COc1ccc(-c2c(C)n([O-])c(C)c(C)[n+]2=O)cc1
CCn1c(=O)n(CC(=O)NC2CCCC(C)C2C)c(=O)c2ccccc21 (stereo unspecified)
Cn1c(=O)c2c(nc(SCC(=O)NCc3ccc4c(c3)OCO4)n2Cc2ccc(F)cc2)n(C)c1=O
CN(C)c1ccc(NC(=O)CN2CCC(C(=O)c3ccc(F)cc3)CC2)cc1
COc1ccc(-c2cc(=O)c3ccccc3s2)cc1
CCOc1ccc(Nc2cc(C)nc(-n3nc(C)cc3C)n2)cc1
CCOC(=O)C1=C(C)NC(=O)NC1c1ccccc1Cl (stereo unspecified)
C=CCNc1ncnc2c1cnn2-c1ccc(Cl)cc1
O=c1c2ccccc2nc2n1CCC2
CCOCCCNC(=O)c1ccc2c(c1)OCO2
O=C(O)c1cccc(NC(=O)C2CCCO2)c1 (stereo unspecified)
CCN1C(=O)C(CC(=O)N2CCN(C(c3ccccc3)c3ccccc3)CC2)N(CC)C1=O (stereo unspecified)
CCC1(c2ccccc2)NC(=O)N(CC(=O)Nc2cccc(C#N)c2)C1=O (stereo unspecified)
CCc1nnc2n1N=C(c1ccc(OC)cc1)CS2
Cc1ccc(-c2nc(-c3cccnc3)no2)cc1
COc1ccc(C(=O)Nn2c(SCC(=O)c3ccc(Cl)cc3)nc3ccccc3c2=O)cc1
Cc1cc(C)n(Cc2ccccc2F)c(=O)c1C#N
COc1cccc(C=Nc2cc(C)on2)c1O
COC(=O)c1sc(NC(=O)c2cc3c(s2)CCCC3)nc1C
COc1ccc(CCn2c(N3CCN(C)CC3)nc3c2c(=O)[nH]c(=O)n3C)cc1
O=C(NCCCN=C1NS(=O)(=O)c2ccccc21)c1ccco1
COc1ccccc1C(=O)Nc1nc(-c2cccs2)c(NC(C)=O)s1
COC(=O)CSc1nnc2n1C(C)(C)Cc1ccccc1-2
Cc1ccc(C(=O)NCc2cccs2)cc1S(=O)(=O)N1CCCCC1
O=C(NCCCO)C12CC3CC(CC(C3)C1)C2
CCOC(=O)C1CCN(Cc2ccccc2C)CC1
CCOC(=O)c1c(NC(=O)CN(C)C)sc(C(=O)N(CC)CC)c1C
COc1cccc(C(=O)/C=C/Nc2cc(C)ccc2O)c1
C=CCN1CC(c2nc3ccccc3n2Cc2cccc3ccccc23)CC1=O (stereo unspecified)
O=C(Nc1ccc(CN2CCOCC2)cc1)c1cccc(F)c1
COCCCNC(=O)c1ccc2c(c1)OCO2
COc1ccc(S(=O)(=O)n2nc(-c3cc(OC)c(OC)c(OC)c3)cc2N)cc1OC
COC(=O)c1ccc(C(=O)OC)c(NC(=O)CCC(=O)O)c1
Fc1ccc(Nc2nc(N3CCOCC3)c3ccccc3n2)cc1
COc1cccc(C(=O)Nc2ccccc2)c1
CN1CC=C2C(C#N)=C(N)C(C#N)(C#N)[C@H](c3ccoc3)[C@H]2C1
O=C1C(=O)c2ccc(-c3ccccc3)cc2-c2ccccc21
CC(=O)N(/N=C1\Sc2ccccc2C1=O)c1cccc(C)c1
Cc1cc(C(=O)COC(=O)c2n[nH]c3ccccc23)c(C)n1CC1CCCO1 (stereo unspecified)
Cc1ccc(C)c(C(=O)CC2(O)C(=O)Nc3ccccc32)c1 (stereo unspecified)
O=C1CN(C(=O)c2ccccc2)c2ccccc2N1
CCOC(=O)Cc1csc(NC(=O)c2cc3c(s2)CCCC3)n1
CCSC1=C(C#N)C(c2ccccc2C)CC(=O)N1 (stereo unspecified)
CCOC(=O)CSC1=C(C#N)C(c2ccc(Cl)cc2)CC(=O)N1 (stereo unspecified)
O=C(O)c1ccccc1COc1ccccc1Cl
COc1ccccc1NC(=O)CSc1nnc(-c2ccc(C)cc2)o1
COc1ccc(-c2nc(-c3cccc(C)c3)no2)cc1OC
CCN(CC)CCCNC(=O)c1[nH]c(C)c(C(=O)NC2CCCCC2)c1C
COC(=O)C(C)Oc1ccc(=O)[nH]n1 (stereo unspecified)
O=C(COc1ccc(S(=O)(=O)NC2CCCCC2)cc1)NCC1CCCO1 (stereo unspecified)
COc1ccc(C(=O)N2CCc3cc(OC)c(OC)cc3C2)cc1OC
CCN(CC)C(=O)C1CCCN(Cc2cccc(F)c2)C1 (stereo unspecified)
N#Cc1nc(-c2ccc(OCc3ccc(Cl)cc3)cc2)oc1N1CCC(C(N)=O)CC1
COc1ccc(-c2nsc3c(N4CCN(S(=O)(=O)c5ccccc5)CC4)ncnc23)cc1
CC(C)CCNC(=O)C1C2C=CC3(CN(Cc4ccccc4Cl)C(=O)C13)O2 (stereo unspecified)
O=C(NCc1ccc2c(c1)OCO2)c1ccccn1
CCNc1nc(Oc2ccc(=O)[nH]n2)nc(N2CCOCC2)n1

outcome, active:
CC(C)(C)c1ccc(C(=O)Nc2cnccn2)cc1
CC1=CC(C)(C)Nc2ccc(OC(=O)c3ccco3)cc21
CN=c1scc(C)n1/N=C/c1ccc2c(c1)OCO2
CC(C)CCn1c(N)c(S(=O)(=O)c2cccs2)c2nc3ccccc3nc21
COc1ccc(-c2cc3nc4n(c(=O)c3s2)CCC4)cc1
CCOc1ccc(C2=Nn3c(nnc3-c3ccccc3OC)SC2)cc1
O=C(Nc1ccc(-c2nc3ccccc3[nH]2)cc1)C1CCCO1 (stereo unspecified)
CCOc1ccc(OCc2cccc(C(=O)O)c2)cc1
COc1ccc(NS(=O)(=O)c2cc(C)ccc2NC(=O)c2cc(C)oc2C)cc1
COCCn1c(C)cc(C(=O)CSc2nnc(C)s2)c1C
Cn1c(-c2ccco2)nc2cc3ccccc3cc21
COc1ccc(Nc2cc(C)nc(-n3nc(C)cc3C)n2)cc1
COc1cc(C(=O)N2CCN(c3cc(Cl)ccc3Cl)CC2)cc(OC)c1OC
Cc1cccc(N2CCN(C(=O)c3ccc(CS(=O)(=O)c4ccccc4C)o3)CC2C)c1 (stereo unspecified)
